# Laboratory results taken from PubChem BioAssay (NCATS).
# Results filed as inconclusive are left out. A call without a number means that no potency is given here. Calls of active or inactive are those of the source. The call rests on the fitted dose curve; in most records, active means well fitted curve in the direction sought with a large enough effect; inconclusive means small, poorly fitted or top-dose-only effect, or another doubt; inactive means no such curve, though single readings can be large; an effect the other way counts as inactive or inconclusive.
# Experiments:
# [1] = MultiTox-Fluor Cytotoxicity Assay - LYMP1-002 - Dead Cells (AID 960); details: LYMP1-002 lymphoblastoid cells, dead-cell protease fluorescence; series mostly up to 46.1 µM; further: nearly all actives have a fitted effect of over 60% in size
# Method in brief: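 Readout: fluorescence at 485/520 from cell-impermeant bis-AAF-R110 cleaved by proteases leaking from damaged cells. LYMP1-002 lymphoblastoid line, 16 hr compound treatment at 37 C, concentration-response in qHTS format; Hill-equation AC50 values.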
# [2] = MultiTox-Fluor Cytotoxicity Assay - LYMP1-003 - Dead Cells (AID 961); details: LYMP1-003 lymphoblastoid cells, dead-cell protease fluorescence; series mostly up to 92.2 µM; further: nearly all actives have a fitted effect of over 70% in size; further: potency means the concentration at half of the fitted maximal effect
# Method in brief: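 Dead-cell protease release, detected as bis-AAF-R110 fluorescence at 485/520 nm, was measured in LYMP1-003 cells after 16 h compound treatment at 37 C. AC50 values came from Hill-modeled qHTS curves normalized to DMSO (0%) and 15 uM tetraoctylammonium bromide (100%).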
# [3] = MultiTox-Fluor Cytotoxicity Assay - LYMP1-003 - Live Cells (AID 962); details: LYMP1-003 lymphoblastoid cells, MultiTox-Fluor live-cell protease fluorescence; series mostly up to 92.2 µM;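 further: cells exposed to compound for 16 hours at 37 °C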; further: potency means the concentration at half of the fitted maximal effect
# Method in brief: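 Readout: live-cell fluorescence (Ex/Em=405/510) from GF-AFC cleavage after 60 min MultiTox-Fluor reagent at room temperature. Lymphoblastoid LYMP1-003 cells, 16 hr compound treatment, 37 C. Concentration-response fitted to standard Hill equation for AC50.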
# [4] = Cell Viability - LYMP1-003 - Assay at 24 hr (AID 963); details: LYMP1-003 lymphoblastoid cell viability; series mostly up to 92.2 µM; further: potency means the concentration at half of the fitted maximal effect
# Method in brief: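 CellTiter-Glo luminescence (intracellular ATP) read after 24 hr, 37 C compound exposure of 2500 LYMP1-003 human lymphoblastoid cells/well in complete medium; qHTS concentration series; AC50 via standard Hill equation.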
# [5] = Cell Viability - LYMP1-003 - Assay at 40 hr (AID 964); details: LYMP1-003 lymphoblastoid viability; series mostly up to 92.2 µM; further: nearly all actives have a fitted effect of over 60% in size; further: potency means the concentration at half of the fitted maximal effect
# Method in brief: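 LYMP1-003 lymphoblastoid cells, 2500/well; 5 hr preincubation, 40 hr compound exposure, 37 C; CellTiter-Glo 30 min RT; luminescence; Hill-fit AC50. Positive control tetraoctylammonium bromide.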
# [6] = Cell Viability - LYMP2-003 (AID 965); details: LYMP2-003 lymphoblastoid cell viability; series mostly up to 92.2 µM;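 further: cells exposed to compounds for 24 h before reading; nearly all actives have a fitted effect of over 50% in size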; further: potency means the concentration at half of the fitted maximal effect
# Method in brief: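 CellTiter-Glo luminescence quantified ATP loss after 24 h compound treatment of LYMP2-003 lymphoblastoid cells at 37 C. Titration series were fitted with the standard Hill equation to give AC50.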
# [7] = Cell Viability - LYMP2-004 (AID 966); details: LYMP2-004 lymphoblastoid cell viability, qHTS; series mostly up to 92.2 µM; further: nearly all actives have a fitted effect of over 65% in size; further: potency means the concentration at half of the fitted maximal effect
# Method in brief: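 Luminescent ATP read-out (CellTiter-Glo, 30 min RT) after 24 hr compound exposure at 37 C; 2500 lymphoblastoid cells/well, complete medium. Decrease in ATP = cytotoxicity; AC50 from standard Hill model.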
# [8] = Cell Viability - LYMP2-009 (AID 968); details: LYMP2-009 lymphoblastoid cell viability; series mostly up to 92.2 µM; further: nearly all actives have a fitted effect of over 55% in size; further: potency means the concentration at half of the fitted maximal effect
# [9] = target: Alpha-galactosidase (Coffea arabica) (UniProt Q42656); assay: Counterscreen for Glucocerebrosidase Inhibitors: qHTS Assay for Coffee Bean alpha-Galactosidase at pH 4.5 (AID 957); details: purified coffee bean alpha-galactosidase, fluorogenic substrate; series mostly up to 76.9 µM
# Sequence of Alpha-galactosidase (Coffea arabica) (Q42656 whole entry, looked up): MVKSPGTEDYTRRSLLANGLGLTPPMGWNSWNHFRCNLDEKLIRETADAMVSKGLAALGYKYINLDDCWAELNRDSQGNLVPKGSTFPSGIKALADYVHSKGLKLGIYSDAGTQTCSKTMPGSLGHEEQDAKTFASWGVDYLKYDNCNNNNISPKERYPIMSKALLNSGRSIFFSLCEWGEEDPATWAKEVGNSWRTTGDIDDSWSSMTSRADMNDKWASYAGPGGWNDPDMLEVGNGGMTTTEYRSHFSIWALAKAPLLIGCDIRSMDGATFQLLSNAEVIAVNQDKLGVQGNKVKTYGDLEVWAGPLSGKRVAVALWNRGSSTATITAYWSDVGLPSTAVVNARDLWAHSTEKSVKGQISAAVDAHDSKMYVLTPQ
# Method in brief: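 Fluorogenic read-out: 4-methylumbelliferone at Ex 365/Em 440 nm after NaOH/glycine stop (pH 10). Enzyme 2 nM, 4-MU-alpha-galactoside 80 uM, citrate buffer pH 4.5, 20 min RT; normalized to no-enzyme and enzyme controls.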
# [10] = Cell Viability - LYMP2-005 (AID 967); details: LYMP2-005 lymphoblastoid cell viability; series mostly up to 92.2 µM
# Method in brief: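 LYMP2-005 human lymphoblastoid cells (2500/well) were treated with compounds for 24 h at 37 C. Intracellular ATP was then measured by CellTiter-Glo luminescence after 30 min at room temperature. AC50 values came from Hill-equation fits of qHTS concentration-response data.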
Compound,outcome [1],Potency [2],Potency [3],Potency [4],Potency [5],Potency [6],Potency [7],Potency [8],outcome [9],outcome [10]
Nc1ccc([N+](=O)[O-])cc1,inactive,inactive,inactive,inactive,inactive,inactive,inactive,inactive,–,–
C[N+](C)(C)CC(=O)O,–,–,–,–,–,–,–,–,inactive,–
O=[N+]([O-])c1c(Cl)c(Cl)cc(Cl)c1Cl,inactive,inactive,inactive,inactive,inactive,inactive,inactive,inactive,–,inactive
CCCCOC(=O)c1ccccc1C(=O)OCc1ccccc1,–,inactive,inactive,inactive,inactive,inactive,inactive,inactive,–,inactive
NCCS,–,–,–,–,–,–,–,–,inactive,–
c1cc2ccc3cccc4ccc(c1)c2c34,inactive,inactive,inactive,inactive,inactive,inactive,inactive,inactive,–,inactive
CN(C)NC(=O)CCC(=O)O,inactive,inactive,inactive,inactive,inactive,inactive,inactive,inactive,–,inactive
O=[N+]([O-])c1c2ccccc2cc2ccccc12,inactive,inactive,inactive,inactive,inactive,inactive,inactive,inactive,–,inactive
CC(=O)[O][Hg][c]1ccccc1,inactive,2510 nM (active),3160 nM (active),3160 nM (active),1580 nM (active),1580 nM (active),1000 nM (active),501 nM (active),–,–
CCCCCCCCc1ccc(O)cc1,inactive,inactive,inactive,inactive,–,inactive,inactive,inactive,–,inactive
Nc1ccc(Cl)cc1,inactive,inactive,inactive,inactive,inactive,inactive,inactive,inactive,–,inactive
